# Results filed as inconclusive are left out. Entries that show only a call come without a potency. The source made the active and inactive calls. Unless noted, the call rests on the fitted dose curve; in most records, active means well fitted curve in the direction sought with a large enough effect in the repeat runs; inconclusive means weak or mixed curves; inactive means no such curve, though single readings can be large; an effect the other way counts as inactive or inconclusive.
# Tests used:
# [1] = qHTS assay to identify small molecule antagonists of the glucocorticoid receptor (GR) signaling pathway - cell viability counter screen (AID 720693); further: nearly all actives have a fitted effect of over 55% in size
# [2] = qHTS assay for identifying genotoxic compounds that show differential cytotoxicity against isogenic chicken DT40 cell lines with known DNA damage response pathways - wild type cell line (AID 743012); further: nearly all actives have a fitted effect of over 60% in size; further: potency means the concentration at half of the fitted maximal effect
# In short: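 Luminescent ATP viability signal (CellTiter-Glo, 30 min RT) recorded after wild type DT40 cells were incubated with compounds for 40 h at 37 C/5% CO2.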
# [3] = qHTS assay for identifying genotoxic compounds that show differential cytotoxicity against isogenic chicken DT40 cell lines with known DNA damage response pathways - Rev3 mutant cell line (AID 743014); further: nearly all actives have a fitted effect of over 55% in size; further: potency means the concentration at half of the fitted maximal effect
# [4] = qHTS assay for identifying genotoxic compounds that show differential cytotoxicity against isogenic chicken DT40 cell lines with known DNA damage response pathways - Rad54/Ku70 mutant cell line (AID 743015); further: nearly all actives have a fitted effect of over 60% in size; further: potency means the concentration at half of the fitted maximal effect
# [5] = qHTS assay to identify small molecule antagonists of the androgen receptor (AR) signaling pathway - cell viability counter screen (AID 743033; further: nearly all actives have a fitted effect of over 45% in size)
# [6] = target: Androgen receptor (Homo sapiens) (UniProt P10275); experiment: qHTS assay to identify small molecule antagonists of the androgen receptor (AR) signaling pathway (AID 743035; active means well fitted inhibition curve with a large enough effect in the signal ratio in the repeat runs, not every such curve was filed as active; the % refers to the signal ratio)
# Sequence of Androgen receptor (Homo sapiens) (P10275 whole entry, looked up): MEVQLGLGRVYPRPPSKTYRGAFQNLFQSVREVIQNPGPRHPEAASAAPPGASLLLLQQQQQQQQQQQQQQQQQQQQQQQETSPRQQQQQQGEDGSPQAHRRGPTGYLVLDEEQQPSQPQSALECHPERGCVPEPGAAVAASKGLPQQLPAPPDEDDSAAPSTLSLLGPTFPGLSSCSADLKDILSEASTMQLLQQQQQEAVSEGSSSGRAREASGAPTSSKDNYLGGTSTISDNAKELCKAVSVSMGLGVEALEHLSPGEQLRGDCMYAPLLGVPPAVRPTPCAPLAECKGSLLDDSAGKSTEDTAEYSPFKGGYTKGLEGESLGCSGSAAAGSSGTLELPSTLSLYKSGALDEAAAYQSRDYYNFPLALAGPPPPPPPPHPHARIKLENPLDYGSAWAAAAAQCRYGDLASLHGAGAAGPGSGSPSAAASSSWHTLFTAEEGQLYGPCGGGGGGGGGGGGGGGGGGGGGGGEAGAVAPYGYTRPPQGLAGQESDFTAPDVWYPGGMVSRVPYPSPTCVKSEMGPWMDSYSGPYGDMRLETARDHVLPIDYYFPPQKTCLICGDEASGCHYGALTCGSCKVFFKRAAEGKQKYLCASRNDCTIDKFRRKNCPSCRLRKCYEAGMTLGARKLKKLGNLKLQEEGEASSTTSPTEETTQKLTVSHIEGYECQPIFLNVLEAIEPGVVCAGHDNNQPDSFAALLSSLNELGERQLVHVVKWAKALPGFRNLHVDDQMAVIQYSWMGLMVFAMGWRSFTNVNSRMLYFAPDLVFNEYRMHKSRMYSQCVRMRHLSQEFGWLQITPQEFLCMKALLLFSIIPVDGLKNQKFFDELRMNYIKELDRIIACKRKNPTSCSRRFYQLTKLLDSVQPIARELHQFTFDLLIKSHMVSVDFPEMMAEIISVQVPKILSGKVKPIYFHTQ
# In short: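 Quantitative HTS of the Tox21 10K library used HEK293 AR-UAS-bla cells stimulated with R1881 alongside compound for 16 h at 37C, followed by beta-lactamase FRET detection (LiveBLAzer B/G, 2 h, RT).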
# [7] = target: Androgen receptor (Homo sapiens) (UniProt P10275); experiment: qHTS assay to identify small molecule agonists of the androgen receptor (AR) signaling pathway (AID 743036; active means well fitted activation curve with a large enough effect in the signal ratio in the repeat runs, with a control signal flat, not every such curve was filed as active; the % refers to the signal ratio)
# In short: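 Cell-based FRET reporter assay: HEK293 line with a UAS-beta-lactamase construct, compounds added in DMSO, 16 h exposure at 37C, then 2 h substrate step at room temperature and fluorescence intensity read.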
# [8] = target: Androgen receptor (Homo sapiens) (UniProt P10275); experiment: qHTS assay to identify small molecule agonists of the androgen receptor (AR) signaling pathway using the MDA cell line (AID 743040; further: nearly all actives have a fitted effect of over 20% in size)
# In short: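 Agonist activity is measured as luciferase luminescence in human MDA-kb2 cells whose MMTV reporter responds to both AR and GR. Compounds in DMSO incubate 16 h at 37C, 0% CO2, and ONE-Glo is read after 30 min.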
# [9] = qHTS assay to identify small molecule antagonists of the androgen receptor (AR) signaling pathway using the MDA cell line - cell viability counter screen (AID 743041; further: nearly all actives have a fitted effect of over 45% in size)
# In short: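 qHTS viability read-out; MDA-kb2 AR-luc; R1881-stimulated; 16 h exposure at 37C, 0% CO2; CellTiter-Fluor, 30 min; fluorescence intensity.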
# [10] = target: Androgen receptor (Homo sapiens) (UniProt P10275); experiment: qHTS assay to identify small molecule antagonists of the androgen receptor (AR) signaling pathway using the MDA cell line (AID 743042; further: nearly all actives have a fitted effect of over 55% in size)
# In short: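 MDA-kb2 cells (human breast carcinoma, stably carrying an MMTV-luciferase reporter responsive to AR and GR) were plated at 3,000 cells/well and preincubated 5 hr at 37C, then given compound plus R1881 agonist for 16 h. ONE-Glo luminescence was read.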
Compound,Potency [1],Potency [2],Potency [3],Potency [4],Potency [5],Potency [6],outcome [7],outcome [8],Potency [9],Potency [10]
CC[C@H](N)c1ccccc1,inactive,inactive,inactive,inactive,inactive,inactive,inactive,inactive,inactive,inactive
CCC1(c2ccccc2)CCC(=O)NC1=O (centres undefined),inactive,inactive,inactive,inactive,inactive,inactive,inactive,inactive,inactive,inactive
Clc1nc(Cl)nc(Nc2ccccc2Cl)n1,inactive,inactive,inactive,inactive,inactive,–,–,–,–,–
CNC(=O)Oc1ccccc1C(C)C,inactive,inactive,inactive,inactive,inactive,inactive,inactive,inactive,inactive,inactive
COP(=O)(O)OC,inactive,inactive,inactive,inactive,inactive,inactive,inactive,inactive,inactive,inactive
C/C(=N\NC(=O)Nc1cc(F)cc(F)c1)c1ncccc1C(=O)O,inactive,inactive,inactive,inactive,inactive,–,–,–,inactive,–
C=CCCC#N,inactive,inactive,inactive,inactive,inactive,–,–,–,–,–
CN=CNc1ccc(C)cc1C,inactive,inactive,inactive,inactive,inactive,–,–,–,inactive,–
C#CC(C)(C)O,inactive,inactive,inactive,inactive,inactive,–,–,–,inactive,–
CCSC(=O)Cl,inactive,inactive,inactive,inactive,inactive,inactive,–,–,inactive,inactive
BrCc1ccc(Br)cc1,inactive,inactive,inactive,inactive,inactive,inactive,–,inactive,inactive,inactive
C[C@H](N)C(=O)c1ccccc1,inactive,inactive,inactive,inactive,inactive,inactive,inactive,inactive,inactive,inactive
COc1cccc([C@@]2(O)CCCC[C@@H]2CN(C)C)c1,inactive,inactive,inactive,inactive,inactive,inactive,inactive,inactive,inactive,inactive
CCNP(=S)(OC)O/C(C)=C/C(=O)OC(C)C (centres undefined),inactive,61.1 µM (active),34.4 µM (active),54.5 µM (active),inactive,–,–,–,–,–
ClCCCCl,inactive,inactive,inactive,inactive,inactive,–,–,–,inactive,–
Cc1cc(OC(=O)N(C)C)nn1C(=O)N(C)C,inactive,inactive,inactive,inactive,inactive,–,–,–,inactive,–
CCC(=O)c1ccc(Cl)cc1,inactive,inactive,inactive,inactive,inactive,–,–,–,inactive,–
O=[N+]([O-])c1cccc(CCl)c1,inactive,inactive,inactive,inactive,inactive,–,–,–,inactive,–
CCCCCCCC(=O)Cl,inactive,inactive,inactive,inactive,inactive,–,–,–,inactive,–
COc1cc(CCN)cc(OC)c1OC,inactive,inactive,inactive,inactive,inactive,–,–,–,inactive,–
C(COCC1CO1)OCC1CO1 (centres undefined),inactive,6.86 µM (active),1.54 µM (active),8.63 µM (active),inactive,–,–,–,inactive,–
C=C(Cl)CSC(=S)N(CC)CC,inactive,33.5 µM (active),66.8 µM (active),53 µM (active),inactive,–,–,–,inactive,–
O=P(O)(O)CN(CP(=O)(O)O)CP(=O)(O)O,inactive,inactive,inactive,inactive,inactive,–,–,–,inactive,–
O=C(O)C(Br)(Br)Br,inactive,inactive,inactive,inactive,inactive,–,–,–,inactive,–
CC(C)(C)C(=O)C(Cl)Cl,inactive,inactive,inactive,inactive,inactive,–,–,–,inactive,–
S=C=S,inactive,inactive,inactive,inactive,inactive,–,–,–,inactive,–
CCCN1CCC[C@@H]2Cc3[nH]ncc3C[C@H]21,inactive,inactive,inactive,inactive,inactive,–,–,–,inactive,–
Cc1ccc2cc(C)ccc2c1,inactive,inactive,inactive,inactive,inactive,–,–,–,inactive,–
